Only some compounds are listed: those with a hit (about 2% of all), similar ones and a draw of the others.
JMJD2E inh – blocks human JMJD2E demethylase activity; B2RXH2; Potency, µM (series often up to 57.1 µM), without a hit: top-dose activity change, negative = inhibition, usual class: inhibitors; hit rate 1.6% among 230,000; JMJD2E catalytic domain, FDH-coupled NADH fluorescence (FDH is formaldehyde dehydrogenase);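 further: potency means the concentration at half of the fitted maximal effect; 0% = wells with enzyme and -100% = buffer wells without enzyme; nearly all actives have a fitted effect of over 50% in size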
KCNH2 3.1 block – KCNH2 3.1 (human) potassium channel inhibition; AID 720553; activity change, % (tested at about 1.8 µM); hit rate 0.95% among 340,000; U2OS KCNH2 3.1, thallium flux FluxOr; hits give low values;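 active means maximum activity change below -70%; inconclusive means maximum activity change from -70% to -50%; inactive means maximum activity change above -50%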;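 further: thallium influx rate constant from kinetic fluorescence after stimulation buffer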
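Thallium flux via FluxOr fluorescence (Red40 quencher, 45 min loading) in U2OS cells virally expressing the KCNH2 3.1 isoform (1.77 x 10^8 /mL virus, overnight at 37 C). Rate constants from 2-min kinetic reads post-stimulation, normalised to positive and negative controls.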
Six1-Eya2 inh – inhibitors of human Six1/Eya2 interaction | Q15475+O00167 | AlphaScreen GST-Six1/His-Eya2 binding, biochemical; hits give low values | activity change, % (test concentration not listed) | hit rate 0.56% among 360,000 | AID 651725
Target sequence (O00167 whole entry, looked up): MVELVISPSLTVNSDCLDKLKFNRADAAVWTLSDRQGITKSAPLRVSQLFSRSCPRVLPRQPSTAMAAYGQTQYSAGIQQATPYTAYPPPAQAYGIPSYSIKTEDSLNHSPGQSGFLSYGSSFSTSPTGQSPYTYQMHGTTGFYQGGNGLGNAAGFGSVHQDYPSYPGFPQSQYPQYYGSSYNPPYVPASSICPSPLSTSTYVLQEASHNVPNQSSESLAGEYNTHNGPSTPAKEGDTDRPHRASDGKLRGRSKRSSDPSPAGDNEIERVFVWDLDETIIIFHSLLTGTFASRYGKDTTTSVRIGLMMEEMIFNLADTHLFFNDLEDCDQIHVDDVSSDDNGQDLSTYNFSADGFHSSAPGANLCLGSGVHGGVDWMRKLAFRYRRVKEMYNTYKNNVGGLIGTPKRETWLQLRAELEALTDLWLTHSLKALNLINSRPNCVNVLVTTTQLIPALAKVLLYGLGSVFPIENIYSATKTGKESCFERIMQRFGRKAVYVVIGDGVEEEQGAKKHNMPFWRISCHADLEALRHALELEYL
Target sequence (Q15475 whole entry, looked up): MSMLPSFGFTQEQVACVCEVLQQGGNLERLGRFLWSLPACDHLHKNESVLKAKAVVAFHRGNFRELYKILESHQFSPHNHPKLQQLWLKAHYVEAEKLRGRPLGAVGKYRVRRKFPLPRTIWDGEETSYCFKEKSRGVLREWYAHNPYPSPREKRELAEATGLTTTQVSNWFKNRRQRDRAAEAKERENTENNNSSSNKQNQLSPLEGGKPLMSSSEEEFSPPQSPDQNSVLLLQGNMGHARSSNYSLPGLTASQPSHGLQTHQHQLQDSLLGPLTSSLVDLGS
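AlphaScreen with GST-Six1 and His-Eya2 (5X mix: 250 nM and 500 nM), glutathione donor and nickel acceptor beads; buffer 50 mM Tris pH 8.0, 300 mM NaCl, 1 mM TCEP; 1 h at 37 C in the dark.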
CtBP-E1A blk – blocks the CtBP interaction with E1A | AlphaScreen GST-E1A/His-CtBP binding, 1536-well; hits give low values | activity change, % (no concentration beside the values) | hit rate 0.49% among 340,000 | AID 651724
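Homogeneous bead-based format: GST-tagged E1A captured on glutathione donor beads, His-tagged CtBP on nickel acceptor beads; compounds precede bead addition by 2 h at 37 °C.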
KCNH2 WT inh – inhibitors of human wildtype KCNH2 potassium channel; U2OS, BacMam KCNH2, thallium flux FluxOr; hits give low values; Q12809; activity change, % at 1.84 µM; hit rate 0.37% among 340,000;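 active means maximum activity change below -70%; inconclusive means maximum activity change between -70% and -50%; inactive means maximum activity change above -50%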
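U2OS cells were transduced with wild-type KCNH2 virus (2.03 x 10^8 / mL) for 4 h at room temperature, then cultured overnight at 37 C. Thallium flux was read with FluxOr dye. Rate constants were normalized to DMSO controls.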
An asterisk follows results filed as active; i = inactive; ? = inconclusive; · = no result shown. Unless noted, no stated cut-off is given here; in the data, active means activity change below about -65%; inconclusive means mostly about -30% to -63%; inactive means weaker than that. Unless noted, on the % scale 0 is the no-effect control and ±100 the full control effect.

SMILES | JMJD2E inh | KCNH2 3.1 block | Six1-Eya2 inh | CtBP-E1A blk | KCNH2 WT inh
Oc1ccccc1/C=N/NC(=S)NCCc1ccccc1 | · | 4 | ? | -65* | 0
Cc1ccc(S(=O)(=O)Nc2ccccc2CNc2ncc(Br)cc2Br)cc1 | 1% | -94* | -4 | 6 | -1
COC(=O)c1oc2ccccc2c1N | ? | 0 | -3 | -3 | 6
O=[N+]([O-])c1cc(/C=N/Nc2nc3ccccc3[nH]2)c(O)cc1O | 2% | -1 | -97* | -99* | -4
O=S(=O)(c1ccc(F)cc1)c1nc(-c2ccc(F)cc2)oc1NCCN1CCOCC1 | -10% | 0 | -11 | -1 | 6
COc1ccc(N/N=C(/N=Nc2nc(C)cc(=O)[nH]2)c2ccccc2)cc1 | 14µM* | -3 | ? | -27 | 10
CCOC(=O)[C@H]1[C@H]2COc3ccc(Cl)cc3[C@@H]2N2C(=O)c3cc(F)c(F)cc3NC(=O)[C@@]12C | · | -194* | -13 | -18 | 11
CCN(CC)c1nc(C=Cc2ccc(N(C)C)cc2)c2nccnc2n1 | · | -99* | -3 | -6 | -107*
CS(=O)(=O)N1Cc2ccccc2CC1C(=O)O (stereo not given) | 2% | -95* | 1 | 1 | -11
COc1ccc(C2C(C#N)=C(N)OC(C(C)(C)C)=C2C#N)cc1OC (stereo not given) | ? | 4 | -7 | -4 | 13
CCOC(=O)C1(CCc2ccccc2)CCN(Cc2ccc(C(=O)OC)cc2)CC1 | · | -114* | 0 | -3 | -108*
Cn1c(C(=O)Nc2ccc3c(c2)OCO3)cc2c(=O)n(C)c3ccccc3c21 | ? | 10 | 7 | 3 | 1
Cc1noc(C)c1C(=O)OCC(=O)Nc1ccc(N2CCOCC2)cc1 | · | 14 | -2 | -17 | 2
CCC1CCCCN1CCCNC(=O)c1cn(C)c2ccc(S(=O)(=O)N(C)C3CCCCC3)cc2c1=O (stereo not given) | · | -4 | 0 | -8 | -5
CN(c1ccccc1C(=O)NCC1CCCO1)S(C)(=O)=O (stereo not given) | 4% | 3 | 2 | 7 | 0
CCCCCC/C(C)=C1/SC(=S)NC1=O | 0% | 20 | -19 | -11 | -1
O=C(CCCSc1nc2sc3c(c2c(=O)[nH]1)CCC3)NCCO | -5% | -12 | 3 | 0 | 26
Fc1ccc(NC(=S)NCc2ccccc2Cl)cc1 | 15% | 13 | 9 | 15 | -5
Cc1cccc(/C=N/n2c(-c3ccccn3)n[nH]c2=S)c1 | -6% | · | · | · | ·
COc1ccc(-c2cc(=O)c3c(O)cc(O)cc3o2)cc1 | 1% | -8 | -20 | -21 | -9
Cc1cc(Br)ccc1NC(=O)CNC(=O)CN(C)Cc1nc2ccccc2c(=O)[nH]1 | -2% | -99* | 3 | 9 | -12
CC(C)COP(=O)(c1ccc(N(C)C)cc1)C(O)c1ccncc1 (stereo not given) | 20µM* | 1 | -8 | -3 | 2
Cc1cccc(-c2sc(Nc3ccccc3)n[n+]2-c2ccc(F)cc2)c1 | · | -92* | 6 | 3 | -13
O=C(Cc1ccc(Cl)cc1)Oc1cccc2cccnc12 | 6% | -5 | -91* | -83* | -2
CCOC(=O)c1c(C)[nH]c(C(=O)N/N=C/c2cccc(OC)c2)c1C | 3% | -14 | -18 | -22 | -2
SMILES | JMJD2E inh | KCNH2 3.1 block | Six1-Eya2 inh | CtBP-E1A blk | KCNH2 WT inh
Cc1cc(OCc2cccc(Cl)c2)c(C)cc1CN1CCOCC1 | -2% | -71* | 1 | 19 | 8
CC1CCN(c2ccc([N+](=O)[O-])cc2C(=O)O)CC1 | -4% | -178* | -5 | -24 | -133*
Cc1ccc(N(CC(O)CN2CCCC2)S(=O)(=O)c2ccc(C)cc2)cc1 (stereo not given) | -3% | -104* | 4 | -3 | -47
O=C(c1ccco1)N1CCN(C(=O)C2CC(=O)N(c3ccc(Cl)cc3)C2)CC1 (stereo not given) | · | -95* | 12 | -17 | -12
CCN(CC)S(=O)(=O)c1ccc(N2CCOCC2)c(NC(=O)CCOc2ccccc2)c1 | 4% | 5 | 7 | · | -16
CC(=O)N(CCN(C)C)c1nc2cc3c(cc2s1)OCCO3 | · | 35 | 15 | · | -1
COC(=O)CCC(=O)OC1(C)C(=O)C2=CN(CCCOC(C)C)C(c3ccc(OC)cc3)=CC2=C(Br)C1=O (stereo not given) | 4.5µM* | -17 | -14 | · | -3
Cc1cc(C)n2c(Br)c(CSc3nc4ccccc4s3)nc2n1 | ? | -78* | -26 | 6 | 6

Screening data as filed in PubChem.
